Tg IFNy HTS: T. gondii growth inhibition with IFN-gamma, primary screen, cell-based; Toxoplasma gondii growth in IFN-gamma-treated host cells; hits give low values; activity change, negative = inhibition, % (no concentration beside the values); AID 1259416, 2018; 3.8% of 69,000 active; in the data active = activity change below about -70%, passing the limit was not always enough;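 also: host cells are HeLa cells infected with Toxoplasma gondii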
* hit, by the source's call; i = inactive; ! = not active in a repeat. This is one part of a sample in which hits are shown more often than they occur.

SMILES	Tg IFNy HTS
O=C(NCCNc1ccccn1)c1nc2ccc(F)cc2[nH]1	1
COc1nccnc1-c1c[nH]c2ccc(C)cc12	138
CCN(CC)C(=O)c1cc(=O)n(CC(=O)Nc2cccc(Br)c2)c2ccccc12	-12
O=C(NCCc1csc(-c2ccc(Cl)cc2)n1)c1cccc(F)c1	-50
O=C1CC[C@@H](CN(Cc2cccnc2)Cc2ncc[nH]2)N1	-6
CCOc1ccc(-c2nc(CN3C(=O)C(O)(c4ccccc4)c4ccccc43)c(C)o2)cc1 (centres undefined)	9
O=C(CSc1nc2ccccc2o1)c1ccc2c(c1)OCCO2	52
NC(=S)N/N=C/c1ncccc1N	-80*
Cc1cc(SCc2ccc(C(=O)O)cc2)nc(SCc2ccc(Cl)cc2)n1	38
CO[C@H]1CN(C)C(=O)c2ccc(NC(=O)c3cccc(F)c3)cc2OC[C@@H](C)NC[C@@H]1C	47
NC(=O)c1csc(N2CC(c3ccncc3)C2)n1	4
COc1ccccc1-c1nc(CSc2nc3c(=O)[nH]c(C)nc3n2C)c(C)o1	1
Cc1oc(-c2ccc(NC(=O)c3cccc(Cl)c3)cc2)nc1Cn1cccn1	-33
COCCC(=O)N1CCc2nc(N3CCOCC3)nc(NC(C)C)c2C1	31
COCC(=O)N1CCC(C(=O)NCc2ccccc2-c2ccccc2)CC1	1
Cc1c(NC(=O)c2ncoc2-c2ccc(F)cc2)c(=O)n(-c2ccccc2)n1C	-32
Fc1ccccc1-n1cc(-c2ccnc(N3CC=CC3)n2)cn1	-34
C[C@H]1CN([C@@H](C)CO)S(=O)(=O)c2ccc(C#CC3(O)CCCC3)cc2O[C@H]1CN(C)C(=O)Nc1cccc(F)c1	-62
Cn1c(CNC(=O)C2CCC2)nc2c1CN(S(=O)(=O)c1ccc(Cl)s1)CC2	-39
CN(Cc1ncc[nH]1)c1nc(-c2cccnc2)nc2c1cnn2C	-6
Cc1cccc(CN(Cc2ccccc2)C(=O)CCc2ccncc2)n1	-1
CN(C)CC1(O)CCCN(C(=O)c2cnc3ccccn3c2=O)CC1 (centres undefined)	2
CN1CCN(Cc2ccccc2Oc2ncc(C(F)(F)F)cc2Cl)CC1	4
CN(C)CCCNC(=O)c1ccc2ccc(N3CCN(Cc4cccnc4)CC3)n2c1	-87*
CN1CCC2(CCOCC2COc2cccnc2)CC1 (centres undefined)	-25
SMILES	Tg IFNy HTS
OCCNc1ncnc2ccc(-c3cccc4[nH]ccc34)cc12	-57
CC(=O)Nc1ccc(C23CC4CC(CC(C4)C2)C3)c(C)c1	-57
CCOc1ccc(-c2nc(Cc3noc(-c4cccnc4)n3)c(C)o2)cc1	55
CCCCOc1ccc(C(=O)NCCc2csc(-c3ccc(Cl)cc3)n2)cc1	-49
NC(=O)Nc1cc(-c2cccc(F)c2)sc1C(=O)N[C@H]1CCCNC1	-84*
c1cncc(-c2cn(CC3CCCN(c4cnc5ccccc5n4)C3)nn2)c1 (centres undefined)	-6
COc1ccc(Oc2ccc(C(=O)NCCc3ccccn3)cc2)cc1	-54
Cc1ccc(-c2nc3c(s2)CN(S(=O)(=O)c2ccc(F)cc2F)CC3)cc1	-88*
CN1CCS(=O)(=O)[C@H]2CCN(C(=O)Nc3ccccc3)CC[C@@H]21	-2
Cc1ccc2[nH]c3c(=O)n(CCc4cnc[nH]4)cnc3c2c1	44
CC(C)Oc1ccc(NC(=O)c2cc(-c3cnc(-c4cccnc4)nc3)cn2C)cc1	-17
CCOC(=O)c1nc(NCCc2ccc(OCC)cc2)c2ccccc2n1	-62
O=C1CC2(CCN(C(=O)Cc3ccc4c(c3)OCO4)CC2)CN1	-57
CC(=O)NC(c1ccccn1)C1CCC(CNC(=O)c2cnn(C(C)C)c2)CC1 (centres undefined)	9
C#C[C@]1(O)CC[C@H]2[C@@H]3CCc4cc(OC)ccc4[C@H]3CC[C@@]21C	-6
COc1ccc(-c2ccnc(-c3cccs3)n2)cc1	-103*
CSCc1ccc(C(=O)N(C)Cc2nc3ccc(C)cc3[nH]2)o1	-27
COCCCN(Cc1ccc2c(c1)CC(C)O2)Cc1ccccn1 (centres undefined)	-5
O=C(O)COc1ccccc1CN1CCCC2(C1)C(=O)Nc1ccccc12 (centres undefined)	-3
COc1cc(C(=O)OCCCN(C)C)cc(OC)c1OC	0
COc1cccc(-c2nc3c(s2)CN(S(=O)(=O)c2cc(C)cc(C)c2)CC3)c1	-85*
COc1ccc2c(c1)NC1(CCN(C(=O)COc3cccc(C)c3)CC1)c1cccn1-2	-129*
Cc1ccccc1S(=O)(=O)N1CC[C@@H]2[C@H](CC1)N(CC(C)C)CCS2(=O)=O	-13
Cc1nn(CC(=O)NCC2CCCCC2)c(=O)c2nc(-c3ccccc3)sc12	-24
COc1ccc(-c2cc(C3CNC3)nc(C)n2)cc1	-77*
SMILES	Tg IFNy HTS
COc1ccc2c(c1)c(C(=O)Cn1c(C3CCOCC3)cc3cccnc31)c(C)n2C	153
COc1cc2c(c(OC)c1OC)-c1ccc(OC)c(=O)cc1C(NC(C)=O)CC2 (centres undefined)	-79*
Cc1ccccc1NC(=O)N1C[C@@H]2C[C@H](C(=O)N3CCOCC3)[C@@H](C1)O2	0
COc1ccc(-c2cc(C3CCN(C(C)=O)CC3)ccn2)cc1	74
CCOC(=O)c1ccc(NC(=O)Nc2ccc(-c3nc(-c4ccc(C)cc4C)co3)cc2)cc1	-2
CCN1c2cc(Cl)ccc2C(=O)NC12CCN(C(=O)Nc1ccc(C)cc1C)CC2	44
CCc1nnc(-c2coc(S(=O)(=O)N3CCC(N4CCCCC4)CC3)c2)o1	13
Cc1cc(C)nc(N2CCC(CNC(=O)c3cc(C(C)(C)C)[nH]n3)CC2)n1	-77*
C[C@@H]1CN([C@H](C)CO)S(=O)(=O)c2ccc(C#CC3(O)CCCC3)cc2O[C@@H]1CN(C)C(=O)Nc1cccc(F)c1	-99*
COC(=O)c1c(NCc2c(C)noc2C)c2ccccc2[nH]c1=O	14
CCc1ccc(S(=O)(=O)N2CCC3(CC2)NCCN=C3NCc2cccc(OC)c2)cc1	0
O=C(c1ccco1)N1CCN(C(=O)c2cc3cccnc3n(Cc3ccc(F)cc3)c2=O)CC1	-15
O=C(CCc1ccc(O)cc1)NCCN1CCCc2ccccc21	10
COCC1c2nnn(CC3CC3)c2CCN1CC1CCOCC1 (centres undefined)	3
S=c1[nH]nc(-c2cccnc2)n1CCc1ccccc1	34
CCCNC(=O)c1ccc2ccc(N3CCN(C(=O)N(C)C)CC3)n2c1	-1
COc1ccc2c(c1)CCC1C2CC[C@@]2(C)C1CC[C@@H]2O (some centres undefined)	-46
O=C(c1cccs1)N1CCOC2CC(COc3ccccn3)CC21 (centres undefined)	6
c1ccc(-c2nnc(Sc3ncnc4sc5c(c34)CCCC5)n2-c2ccccc2)cc1	7
COc1cccc(-c2nc(C)c(-c3ccc(SCc4ccc(Br)cc4)nn3)s2)c1	-46
Cn1c(CNC(=O)Cc2ccc3c(c2)OCCO3)cc2cc(Cl)ccc21	44
C[C@@H]1CCCCO[C@H](CN(C)C(=O)C2CCCCC2)[C@H](C)CN([C@H](C)CO)C(=O)c2cc(NS(=O)(=O)c3ccccc3)ccc2O1	-145*
O=c1[nH]cnc2c1sc1nc(-c3ccccc3)cc(-c3ccccc3)c12	-9
CCc1nnc(NC(=O)CSc2nc3cccnc3n2Cc2ccccc2)s1	-83*
CS(=O)(=O)N1CCCn2c(nc(Cn3cncn3)cc2=O)C1	-27
COc1cc2nccc(Oc3ccc(NC(=O)Nc4cc(C)on4)c(Cl)c3)c2cc1OC	-81*
CC(C)Oc1ncnc2c1CCN(C(=O)N1CCOCC1)CC2	-2

From PubChem
